# Results taken from PubChem BioAssay (NCATS).
# Records with an inconclusive call do not appear. A call without a number means that no potency is given here. Activity calls are given as the source filed them. The call rests on the fitted dose curve; in most records, active means well fitted curve in the direction sought with a large enough effect; inconclusive means small, poorly fitted or top-dose-only effect, or another doubt; inactive means no such curve, though single readings can be large; an effect the other way counts as inactive or inconclusive.
# Assays:
# [1] = P-glycoprotein substrates identified in KB-8-5-11 adenocarcinoma cell line, qHTS therapeutic library screen (AID 1346987); further: nearly all actives have a fitted effect of over 65% in size; on activity change, negative = cytotoxicity: series mostly up to about 44 µM
# Outline: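 KB-8-5-11: colchicine-selected sub-line of KB-3-1 over-expressing P-gp; assay medium lacked colchicine. 72 h drug exposure at 37 degree C, CellTiter-Glo.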
# [2] = system: Zika virus NS2B-NS3 protease (unlinked complex); assay: Primary screen GU Rhodamine qHTS for Zika virus inhibitors: Unlinked NS2B-NS3 protease assay (AID 1347159); further: nearly all actives have a fitted effect of over 60% in size; further: potency means the concentration at half of the fitted maximal effect
# Outline: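 Percent inhibition derives from the 15-min fluorescence change (ex 480, em 540 nm), normalized to no-enzyme and no-inhibitor wells. Reactions contained 25 nM NS2B-NS3 complex and 1.5 microM substrate in 10 mM Tris-HCl pH 8.0.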
# [3] = system: Zika virus NS2B-NS3 protease (linked construct); assay: Primary screen NINDS Rhodamine qHTS for Zika virus inhibitors (AID 1347160); further: nearly all actives have a fitted effect of over 55% in size; further: potency means the concentration at half of the fitted maximal effect
# Outline: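 In 10 mM Tris-HCl pH 8.0 containing 0.01% Tween 20, linked NS2B-NS3 protease (25 nM final) is exposed to test compounds for 15 min. Cleavage of 1.5 microM Rhodamine110 substrate is tracked by fluorescence over 15 min.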
compound,measurement,setting,value
CC1OC(O[C@H]2CC[C@@]3(C)C(CC[C@]4(C)C3CC=C3C5CC(C)(C)CC[C@]5(C(=O)OC5OC(CO)C(OC6OCC(OC7OCC(O)C(O)C7O)C(O)C6O)C(O)C5O)CC[C@]34C)C2(C)C)C(O)C(O)C1OC1OC(CO)C(O)C(OC2OC(CO)C(O)C(O)C2O)C1O (some centres undefined),outcome,[1],inactive [at 9.29 µM]
same,"activity change, negative = inhibition",[2],1.81% [at 19.1 µM] (inactive)
same,outcome,[3],inactive [at 10.7 µM]
Cc1nc2ccccc2c(-c2ccc3c4c(ccnc24)CCO3)c1[C@H](OC(C)(C)C)C(=O)O,Potency,[1],inactive
same,Potency,[2],inactive
same,Potency,[3],inactive
CC1(C)CC[C@]2(C(=O)OC3OC(CO)C(O)C(O)C3O)CC[C@]3(C)C(=CCC4[C@@]5(C)C[C@@H](O)[C@H](OC6OC(C(=O)O)C(O)C(O)C6O)C(C)(C)C5CC[C@]43C)[C@@H]2C1 (some centres undefined),"activity change, negative = cytotoxicity",[1],8.55% [at 9.29 µM] (inactive)
same,Potency,[2],inactive
same,Potency,[3],inactive
CCC1(O)CC2c3cc(OC)c(OC)cc3CCN2CC1CC(C)C (centres undefined),Potency,[1],inactive
same,Potency,[2],inactive
same,Potency,[3],inactive
COC(=O)[C@H](O)[C@H]1C(C)(C)[C@H](OC(C)=O)[C@@]2(O)C(=O)[C@]1(C)C1CC[C@]3(C)C(CC(=O)O[C@H]3c3ccoc3)[C@]13O[C@@H]32 (some centres undefined),Potency,[1],inactive
same,Potency,[2],inactive
same,Potency,[3],inactive
COC1OC(O)C2(CCC3(O2)C(C)CC2OC(=O)C4(C)CCCC3(C)C24)C1O (centres undefined),Potency,[1],inactive
same,Potency,[2],inactive
same,Potency,[3],inactive
CC(C)(O)[C@@H]1CC[C@]2(CO)[C@@H](O)CC[C@](C)(O)[C@H]2[C@@H]1O[C@@H]1O[C@H](CO)[C@@H](O)[C@H](O)[C@H]1O,Potency,[1],inactive
same,Potency,[2],inactive
same,Potency,[3],inactive
Cc1c(NC(=O)N2CCOCC2)ccc2c1c1ccccc1n2C(C)C,Potency,[1],inactive
same,Potency,[2],inactive
same,Potency,[3],inactive
COc1cncc(C#Cc2ccccn2)c1,Potency,[1],inactive
same,Potency,[2],inactive
same,Potency,[3],inactive
COc1cccc(C(=O)NCCNc2nc3cc(C)cc(C)c3cc2C#N)c1,Potency,[1],inactive
same,Potency,[2],inactive
same,Potency,[3],inactive
C=C(C(=O)O)C1CC(O)C2(C)CCCC(C)(O)C2C1 (centres undefined),Potency,[1],inactive
same,Potency,[2],inactive
same,Potency,[3],inactive
CC(=O)OCC(Cc1ccccc1)NC(=O)C(Cc1ccccc1)NC(=O)c1ccccc1 (centres undefined),Potency,[1],inactive
same,Potency,[2],inactive
same,Potency,[3],inactive
C=C1CC[C@@]2(OC1)O[C@H]1CC3[C@@H]4CC=C5C[C@H](O[C@H]6OC[C@@H](O)C(O)[C@@H]6O[C@@H]6O[C@@H](C)[C@H](O)[C@@H](O[C@@H]7O[C@H](CO)[C@@H](O)[C@H](O)[C@H]7O)[C@H]6O)C[C@@H](O)[C@]5(C)C4CC[C@]3(C)[C@H]1[C@@H]2C (some centres undefined),"activity change, negative = cytotoxicity",[1],2.38% [at 9.29 µM] (inactive)
same,Potency,[2],inactive
same,Potency,[3],inactive
O=C(NC/C=C/CN1CCN(c2cccc(Cl)c2Cl)CC1)c1ccc(-c2ccccn2)cc1,Potency,[1],inactive
same,Potency,[2],inactive
same,Potency,[3],inactive
Cc1occc1C(=O)n1ccnc1,Potency,[1],inactive
same,Potency,[2],inactive
same,Potency,[3],inactive
CN(C)C(=O)C(O)C(Cc1ccccc1)NC(=O)c1cc2cc(Cl)ccc2[nH]1 (centres undefined),Potency,[1],inactive
same,Potency,[2],inactive
same,Potency,[3],inactive
COC(=O)C1C(O)CCC2CN3CCc4c([nH]c5ccccc45)C3CC21 (centres undefined),Potency,[1],inactive
same,Potency,[2],12.6 µM (active)
same,Potency,[3],inactive
CCC(C)/C=C(C)/C=C/C(=O)C1CCC(O)C(C)(O)C1=O (centres undefined),Potency,[1],inactive
same,Potency,[2],17.8 µM (active)
same,Potency,[3],25.1 µM (active)
COc1ccc(/C=C/C(=O)N2CCCC2)cc1,Potency,[1],inactive
same,Potency,[2],inactive
same,Potency,[3],inactive
CS(=O)(=O)c1ccccc1N1CCN(c2nc3c(c(=O)[nH]2)CSCC3)CC1,Potency,[1],inactive
same,Potency,[2],inactive
same,Potency,[3],inactive
CC(C)C(NC(=O)c1ccc(O)cc1)C(=O)N1CCCC1C(=O)Nc1c(O)cccc1C(=O)O (centres undefined),Potency,[1],inactive
same,Potency,[2],inactive
same,Potency,[3],inactive
COc1ccc(/C=C/C(=O)O[C@@H]2[C@@H](OC(C)=O)[C@@H](OC(C)=O)[C@H](O[C@H]3[C@@H]4C=CO[C@@H](O[C@@H]5O[C@H](CO)[C@@H](O)[C@H](O)[C@H]5O)[C@@H]4[C@@]4(CO)O[C@@H]34)O[C@H]2C)cc1,Potency,[1],inactive
same,Potency,[2],inactive
same,Potency,[3],inactive
OC[C@@]1(O)CO[C@@H](OC[C@H]2O[C@@H](Oc3ccccc3)[C@H](O)[C@@H](O)[C@@H]2O)[C@@H]1O,Potency,[1],inactive
same,Potency,[2],inactive
same,Potency,[3],inactive
C[C@]12CCC[C@](C)(C(=O)O)C1CCC13CC(CO)C(CCC12)C3 (some centres undefined),Potency,[1],inactive
same,Potency,[2],inactive
same,Potency,[3],inactive
C/C=C1\[C@H](O[C@@H]2O[C@H](CO)[C@@H](O)[C@H](O)[C@H]2O)OC=C(C(=O)O)[C@H]1CC(=O)OCCc1ccc(O)cc1,Potency,[1],inactive
same,Potency,[2],inactive
same,Potency,[3],inactive
CCC(C)C(=O)OC[C@H]1O[C@H](O[C@H]2O[C@H](CO)[C@@H](O)[C@H](O)[C@H]2O)[C@H](O)[C@@H](O)[C@@H]1O (some centres undefined),Potency,[1],inactive
same,Potency,[2],inactive
same,Potency,[3],inactive
COc1cc([C@@H](O[C@@H]2O[C@H](CO)[C@@H](O)[C@H](O)[C@H]2O)[C@@H]2CO[C@H](c3ccc(O)c(OC)c3)[C@H]2CO)ccc1O,Potency,[1],inactive
same,Potency,[2],inactive
same,Potency,[3],inactive
COc1cc(O)cc2c1C(=O)OC(C)C2 (centres undefined),Potency,[1],inactive
same,Potency,[2],inactive
same,Potency,[3],inactive
C[C@@H]1O[C@@H](O[C@H]2[C@H](OC(=O)[C@]34CCC(C)(C)C[C@H]3C3=CCC5[C@@]6(C)CC[C@H](O[C@@H]7O[C@H](CO[C@@H]8OC[C@H](O)[C@H](O)[C@H]8O)[C@@H](O)[C@H](O)[C@H]7O)C(C)(C)C6CC[C@@]5(C)[C@]3(C)C[C@H]4O)OC[C@@H](O)[C@@H]2O)[C@H](O)[C@H](O[C@@H]2OC[C@](O)(CO)[C@H]2O)[C@H]1O[C@@H]1OC[C@H](O)[C@H](O[C@@H]2OC[C@@H](O)[C@H](O)[C@H]2O)[C@H]1O (some centres undefined),"activity change, negative = cytotoxicity",[1],5.27% [at 9.29 µM] (inactive)
same,"activity change, negative = inhibition",[2],-5.76% [at 19.1 µM] (inactive)
same,outcome,[3],inactive [at 10.7 µM]
COc1cc(CO)cc(OC)c1O[C@@H]1O[C@H](CO)[C@@H](O)[C@H](O)[C@H]1O,Potency,[1],inactive
same,Potency,[2],inactive
same,Potency,[3],inactive
CC1=CCC(O)C2(C)CCC3C(C)C(=O)OC3C12 (centres undefined),Potency,[1],inactive
same,Potency,[2],inactive
same,Potency,[3],inactive
CC1C2=CC(=O)OC2(O)CC2C1C(O)CC1C(C)(CO)CCCC21C (centres undefined),Potency,[1],inactive
same,Potency,[2],inactive
same,Potency,[3],inactive
O=C(C[C@@H]1C(C(=O)O)=CO[C@@H](O[C@@H]2O[C@H](CO)[C@@H](O)[C@H](O)[C@H]2O)/C1=C\CO)OCCc1ccc(O)c(O)c1,Potency,[1],inactive
same,Potency,[2],inactive
same,Potency,[3],inactive
C=C1C(OC(C)=O)[C@@]23CCC4[C@](C)(C(=O)O)CCC[C@@]4(C)[C@]2(O)CC[C@H]1C3 (some centres undefined),Potency,[1],inactive
same,Potency,[2],inactive
same,Potency,[3],inactive
CC(=O)OCC1OC(O[C@H]2CC[C@]34C[C@]35CC(O)[C@]3(C)[C@@H]([C@H](C)CC/C=C(\C)C(=O)O)C(O)C[C@@]3(C)C5CC[C@H]4C2(C)C)C(O)C(O)C1OC1OCC(O)C(O)C1O (some centres undefined),outcome,[1],inactive [at 9.29 µM]
same,Potency,[2],inactive
same,Potency,[3],inactive
COc1ccc(N2CCN(CCCNC(=O)Cn3c(=O)c4cccn4c4c(C)ccnc43)CC2)cc1,Potency,[1],inactive
same,Potency,[2],inactive
same,Potency,[3],inactive
CNC(C)C(=O)NC(C(=O)N1CCCC1C(=O)Nc1cccc2ncccc12)C(C)C (centres undefined),Potency,[1],inactive
same,Potency,[2],inactive
same,Potency,[3],inactive
OC[C@H]1O[C@@H](Oc2cc(O)cc(-c3cc4ccc(O[C@@H]5O[C@H](CO)[C@@H](O)[C@H](O)[C@H]5O)cc4o3)c2)[C@H](O)[C@@H](O)[C@@H]1O,Potency,[1],inactive
same,Potency,[2],inactive
same,Potency,[3],inactive
C=C1CC[C@@H]2[C@@](C)(CO[C@@H]3O[C@H](CO)[C@@H](O)[C@H](O)[C@H]3O)[C@H](O)CC[C@@]2(C)[C@@H]1CC/C(C)=C/CO[C@@H]1O[C@H](CO)[C@@H](O)[C@H](O)[C@H]1O,Potency,[1],inactive
same,Potency,[2],inactive
same,Potency,[3],inactive
C[C@@H](NC(=O)c1cc(C(=O)N[C@@H](Cc2ccccc2)[C@H](O)CNC2CC2)cc(N(C)S(C)(=O)=O)c1)c1ccccc1,Potency,[1],inactive
same,Potency,[2],inactive
same,Potency,[3],inactive
COC(=O)C(Cc1ccccc1)NC(=O)c1ccccc1 (centres undefined),Potency,[1],inactive
same,Potency,[2],inactive
same,Potency,[3],inactive
C/C=C(\C)C(=O)OC1C(C)C2(O)C3C=C(C)C(=O)C3CC(CO)=CC2C2C(C)(C)C12OC(C)=O (centres undefined),Potency,[1],inactive
same,Potency,[2],inactive
same,Potency,[3],inactive
CN(C)CCC[C@]1(c2ccc(F)cc2)OCc2cc(C#N)ccc21,Potency,[1],inactive
same,Potency,[2],inactive
same,Potency,[3],inactive
CC1(C)CC[C@]2(C(=O)O[C@@H]3O[C@H](CO)[C@@H](O)[C@H](O)[C@H]3O)CC[C@]3(C)C(=CCC4[C@@]5(C)CC[C@H](O[C@H]6O[C@H](CO)[C@@H](O)[C@H](O[C@@H]7O[C@H](CO)[C@@H](O)[C@H](O)[C@H]7O)[C@H]6O)C(C)(C)C5CC[C@]43C)[C@@H]2C1 (some centres undefined),"activity change, negative = cytotoxicity",[1],4.26% [at 9.29 µM] (inactive)
same,Potency,[2],inactive
same,Potency,[3],inactive
CC1OC(O[C@@H]2[C@@H](O)[C@H](OC(=O)[C@]34CCC(C)(C)C[C@H]3C3=CCC5[C@@]6(C)CC[C@H](O[C@@H]7O[C@H](C(=O)O)[C@@H](O)[C@H](O[C@@H]8OC[C@@H](O)[C@H](O)[C@H]8O)[C@H]7O[C@@H]7O[C@H](CO)[C@H](O)[C@H](O)[C@H]7O)[C@@](C)(C=O)C6CC[C@@]5(C)[C@]3(C)C[C@H]4O)O[C@H](C)[C@@H]2OC2OC(C)C(OC3OCC(O)C(O)C3O)C(O)C2O)C(O)C(O)C1O (some centres undefined),outcome,[1],inactive [at 9.29 µM]
same,"activity change, negative = inhibition",[2],7.56% [at 19.1 µM] (inactive)
same,Potency,[3],inactive
NC(=O)[C@@H]1CC[C@H](c2ccc(OCc3ccccc3F)cc2)N1,Potency,[1],inactive
same,Potency,[2],inactive
same,Potency,[3],inactive
C[C@H]1[C@H](C)CC[C@]2(C(=O)O)CC[C@]3(C(=O)O)C(=CCC4[C@@]5(C)CC[C@H](O[C@@H]6O[C@@H](C)[C@H](O)[C@@H](O)[C@H]6O)C(C)(C)C5CC[C@]43C)[C@H]12 (some centres undefined),Potency,[1],inactive
same,Potency,[2],inactive
same,Potency,[3],inactive
COC(=O)CCC1(C)C(C(C)(C)O)C(O)CC2(C)Oc3c(C)c4c(c(OC)c3CC21)C(=O)OC4 (centres undefined),Potency,[1],inactive
same,Potency,[2],inactive
same,Potency,[3],inactive
